Data taken from PubChem BioAssay AID1212 (NMMLSC, 2008).
Unmarked numbers belong to inactive results. Calls of active or inactive are those of the source.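 How the source made its calls: active means blocks over 60% of fluorescent estradiol binding at 10 µM; inactive means the rest.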

biological target: G-protein coupled estrogen receptor 1 (Homo sapiens) (UniProt Q99527); assay: GPR30 competitive binders vs fluorescent estrogen, primary screen, cell-based, Cos7 GPR30-GFP, flow cytometry, 10 µM (AID 1212); settings: fluorescent estrogen competition, at 10 µM; stronger effect = higher value

Row | SMILES | inhibition | outcome
1 | CCOc1ccc(NS(=O)(=O)c2ccc3c(c2)[C@H]2C=CC[C@H]2[C@@H](c2ccc([N+](=O)[O-])cc2)N3)cc1 | 55% | –
2 | CC(=O)Oc1ccc2c(c1)CCC1C2C(O)CC2(C)C(=O)CCC12 (configuration not stated) | – | inactive
3 | O=C1CC(c2ccc3c(c2)OCO3)c2ccc3ccccc3c2N1 (configuration not stated) | – | inactive
4 | COC(=O)c1ccc2c(c1)C1C=CCC1C(c1cccc([N+](=O)[O-])c1)N2 (configuration not stated) | 16% | –
5 | CC1CCN(Cc2c(O)ccc3c4c(c(=O)oc23)CCC4)CC1 | – | inactive
6 | CC(C)C1CC(CCNCc2ccc3c(c2)OCO3)(c2ccccc2)CCO1 (configuration not stated) | – | inactive
7 | CC1(C)CC(=O)C=C(NC2CC(C)(C)NC(C)(C)C2)C1 | – | inactive
8 | CC1CCC2(C)c3[nH]c4ccccc4c3CCN2C1=O (configuration not stated) | 2% | –
9 | CC(C)CN(Cc1c(O)ccc2c3c(c(=O)oc12)CCC3)CC(C)C | 3% | –
10 | CC1CCCC(C)N1Cc1c(O)ccc2c3c(c(=O)oc12)CCC3 (configuration not stated) | 23% | –
11 | CC1(C)Cc2[nH]c3ccccc3c2C(C)(C)N1 | – | inactive
12 | O=c1oc2cc(O)c(Cl)cc2c2c1CCCC2 | – | inactive
13 | COc1ccc2c(c1)c1c3n2CCNC3CCC1 (configuration not stated) | – | inactive
14 | CCCCc1cc(=O)oc2c(C)c(O)ccc12 | – | inactive
15 | CC(=O)c1ccc2c(c1)C1C=CCC1C(c1cccc([N+](=O)[O-])c1)N2 (configuration not stated) | 64% (active) | –
16 | CCOc1cc2c(c([N+](=O)[O-])c1)NC(c1ccc(Cl)cc1)C1CC=CC21 (configuration not stated) | – | inactive
17 | CCOc1cc2c(c([N+](=O)[O-])c1)NC(c1ccccc1)C1CC=CC21 (configuration not stated) | 38% | –
18 | C=C1c2ccc(OC)cc2NC(=O)N1c1ccccc1 | – | inactive
19 | O=C1CC(c2ccncc2)c2cc3c(cc2N1)OCCO3 (configuration not stated) | 1% | –
20 | Cc1nn(-c2ccccc2)c2sc(C#N)c(N)c12 | 58% | –
21 | CCc1cc2c3c(c(=O)oc2cc1OCC(=O)O)CCCC3 | 10% | –
22 | COc1ccccc1C1Nc2c(C(=O)O)cccc2C2C3CCC(C3)C12 (configuration not stated) | 5% | –
23 | COc1ccc(Oc2ccc3c(c2)c2c4n3CCNC4CCC2)cc1 (configuration not stated) | – | inactive
24 | CCCc1cc(=O)oc2c(C)c(OC3CCCCC3=O)ccc12 (configuration not stated) | – | inactive
25 | CCCOc1cc2oc(=O)c3c(c2cc1CC)CCCC3 | – | inactive
26 | O=c1oc2cc(O)ccc2c2c1CCC2 | – | inactive
27 | CCOc1ccc(NS(=O)(=O)c2ccc3c(c2)[C@H]2C=CC[C@H]2[C@@H](c2cccc([N+](=O)[O-])c2)N3)cc1 | 20% | –
